For 114 molecules, z-score results are on record in PubChem BioAssay AID488969 (Vanderbilt High Throughput Screening Facility, 2010).

Structures are written as SMILES. The full ranking holds about 110,000 compounds; the median of “z-score” is about -0.1, and the highest 2% start at about 2. The sample as a whole holds a higher share of the highest values than the screen did. The source made the active and inactive calls.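 How the source made its calls: active means z-score in the third read window above 3 or below -3; inactive means the rest.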

Metabotropic glutamate receptor 8 (Rattus norvegicus), sequence (P70579 whole entry, looked up): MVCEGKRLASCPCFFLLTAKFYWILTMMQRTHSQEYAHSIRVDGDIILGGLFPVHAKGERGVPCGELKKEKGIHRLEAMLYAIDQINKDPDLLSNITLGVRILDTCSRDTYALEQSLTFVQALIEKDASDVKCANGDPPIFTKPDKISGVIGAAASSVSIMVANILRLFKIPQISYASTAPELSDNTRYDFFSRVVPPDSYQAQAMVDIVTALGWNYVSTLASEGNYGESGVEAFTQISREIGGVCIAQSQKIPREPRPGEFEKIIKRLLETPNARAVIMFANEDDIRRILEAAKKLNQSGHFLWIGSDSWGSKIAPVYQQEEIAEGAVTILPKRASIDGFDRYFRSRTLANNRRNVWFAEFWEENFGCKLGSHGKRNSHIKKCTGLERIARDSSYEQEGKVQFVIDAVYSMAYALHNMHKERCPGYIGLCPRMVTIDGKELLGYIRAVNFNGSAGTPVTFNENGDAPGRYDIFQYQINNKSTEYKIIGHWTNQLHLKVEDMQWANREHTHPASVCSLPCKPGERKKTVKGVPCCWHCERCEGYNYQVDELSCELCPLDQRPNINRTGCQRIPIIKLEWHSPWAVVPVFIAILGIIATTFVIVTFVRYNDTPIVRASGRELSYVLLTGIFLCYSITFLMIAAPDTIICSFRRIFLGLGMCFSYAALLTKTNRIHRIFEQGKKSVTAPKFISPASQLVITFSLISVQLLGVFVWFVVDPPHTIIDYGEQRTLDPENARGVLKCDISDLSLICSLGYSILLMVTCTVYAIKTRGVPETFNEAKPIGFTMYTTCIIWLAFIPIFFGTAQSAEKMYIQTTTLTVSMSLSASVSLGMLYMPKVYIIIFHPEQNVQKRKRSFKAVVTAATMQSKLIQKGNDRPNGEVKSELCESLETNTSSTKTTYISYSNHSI

This assay concerns the target Metabotropic glutamate receptor 8 (Rattus norvegicus) (UniProt P70579). The experiment in a line: rat mGluR8 modulators via GIRK flux, primary screen, cell-based, thallium flux, HTS (AID 488969). Particulars: HEK293 rat mGluR8, GIRK (G protein-gated inwardly rectifying potassium channel) thallium flux, FluoZin2; at 10 µM; stronger effect = higher value; submaximal glutamate (EC20) added with thallium.
In turn, `O=c1nc(NCc2ccccc2Cl)cn[nH]1` gave a z-score of 0.66.

Molecule `CC(C)NC(=O)c1ccccc1NC(=O)/C=C/c1cccc([N+](=O)[O-])c1` returned a z-score of -0.52.

In the case of `CN(C(=O)COC(=O)CNC(=O)c1sc2ccccc2c1Cl)c1ccccc1`, the z-score was -0.854.

As to `O=C(CSc1ncn[nH]1)Nc1nc(-c2ccccc2)cs1`, the z-score was 0.0129.

For `C/C(=N\NC(=O)OC(C)(C)C)c1cccc([N+](=O)[O-])c1`, the z-score worked out at -0.272.

For `COC(=O)c1sc(NC(=S)NC(=O)c2ccccc2Cl)nc1C`, the z-score was 5.46 (active).

Take `CCC(C)[C@H](NC(=O)Nc1ccc2c(c1)OCCO2)C(=O)O` (some centres undefined): the z-score is -0.196.

Molecule `O=C(NC(=S)Nc1ccc(S(=O)(=O)NC2CCCCC2)cc1)c1cccs1` displayed a z-score of 0.16.

`Cn1c(=O)oc2cc(S(=O)(=O)NC3CCCc4ccccc43)ccc21` (centres undefined) registered a z-score of 0.254.

Regarding `COc1ccc(/C=C/C(=O)c2sc(-c3ccccc3)nc2C)cc1`, the z-score amounted to 0.276.

Molecule `COc1ccc(C(C[N+](=O)[O-])c2c(C)[nH]c3ccccc23)cc1OC` (centres undefined) gave a z-score of -2.31.

The molecule `N#Cc1cccc(NC(=O)Nc2cccs2)c1` yielded a z-score of 2.55.

As to `CCCC1COC(Cn2cncn2)(c2ccc(C)cc2)O1` (centres undefined), the z-score was 10.6 (active).

Molecule `Cc1ccccc1OC(=O)n1c(=S)oc2cc(Cl)ccc21` showed a z-score of 1.42.

With `Cc1cc(/C=C(\C#N)C(=O)Nc2ccccc2)c(C)n1-c1ccc2c(c1)OCO2`, the z-score was -0.335.

Consider `CCOC(=O)c1ccc(NC(=O)CN2C(=O)CNC2=O)cc1`, for which the z-score was -0.263.

The molecule `O=C(NC(=S)N1CCOCC1)C12CC3CCC(CC(C3)C1)C2` showed a z-score of 0.454.

For the molecule `CCN(CC)C(=O)CSc1ncnc2sc(-c3ccccc3)cc12`, the z-score is 7.95 (active).

The molecule `CC1CCN(c2cc(N3CCOCC3)c(F)cc2[N+](=O)[O-])CC1` had a z-score of -0.674.

Consider `CCCCC(=O)Nc1ccc(C(=O)NNC(=S)NC(=O)c2cccs2)cc1`, for which the z-score turned out to be 0.439.

`COc1ccccc1CCNCc1ccc(OC)c(OCc2ccccc2)c1` gave a z-score of 0.696.

The molecule `COc1ccc2nc(NC(=O)CSc3nnc(N)s3)sc2c1` yielded a z-score of 0.075.

As for `COc1ccc(C(=O)N/N=C/c2ccc3cccc(OCc4ccccc4)c3n2)cc1`, the z-score is 3.81 (active).

In turn, `COc1ccc(OC)c(CCNC(=O)Cn2sc3nc(C)cc(C)c3c2=O)c1` returned a z-score of 2.22.

`COc1ccc(CNC(=O)C/C(C)=N/NC(=O)Cc2ccc(OC)c(OC)c2)cc1` yielded a z-score of 0.123.

Take `CC(C)C(C)(C#N)NC(=O)CSc1ncnc2sc(-c3ccccc3)cc12` (centres undefined): the z-score was 4.81 (active).

`C=CCN(CC=C)C(=S)Nc1ccccc1` yielded a z-score of -0.0866.

In turn, `Cc1ccc(C2(CC(=O)N3CCCC3)CCOC(C(C)C)C2)cc1` (centres undefined) registered a z-score of -0.0604.

For the molecule `Cc1cc(C)n2nc(C(=O)OCC(=O)Nc3ccc4c(c3)OC(F)(F)O4)nc2n1`, the z-score was -0.0308.

`O=[N+]([O-])c1ccc(-c2nnc(CSc3nc(-c4ccccc4)nc4ccc(F)cc34)o2)cc1` came in with a z-score of 0.0904.

For `CCOC(=O)C1[C@H]2C(=O)N(C(C)c3ccc(OC)cc3)C[C@]23C=C[C@H]1O3` (some centres undefined), the z-score stood at 0.209.

In turn, `C=CCn1c(CCNC(=O)c2ccccc2F)nnc1SCC(=O)Nc1nc(C)cs1` showed a z-score of 0.0314.

Consider `CCN(CC)CCN1C(=O)c2oc3ccccc3c(=O)c2C1c1ccc(F)cc1` (centres undefined), for which the z-score is 4.39 (active).

The molecule `O=C(Nc1cccc(Cl)c1)Nc1ccc(Cl)cn1` returned a z-score of 0.563.

`Cc1nccn1CCc1nc(N)nc(N)n1`: the z-score is 7.57 (active).

`Cc1cc(N2CCOCC2)n2nc(C)c(-c3ccccc3)c2n1`: the z-score was 4.01 (active).

For `O=C(COc1ccccc1)NCCc1cn2ccsc2n1`, the z-score is 0.183.

On to `CCN(/C=N/c1sc2c(c1C#N)CCCCC2)CC`, for which the z-score turned out to be -0.292.

`Cc1ccsc1/C=N/n1c(COc2ccccc2)n[nH]c1=S` showed a z-score of 0.533.

In turn, `CC1CCCCC1NC(=O)COn1nnc2ccc(Cl)cc21` (centres undefined) gave a z-score of -0.171.

The molecule `Cc1ccc(C)c(Cn2nnc3c(=O)[nH]c(C4CCCN(C(=O)C5CCCCC5)C4)nc32)c1` (centres undefined) came in with a z-score of -0.651.

Take `CCn1c(SCC(N)=O)nc2c(c1=O)C1(CCCC1)Cc1ccccc1-2`: the z-score was 5.27 (active).

Turning to `CC(/C=N/n1c(-c2ccc(C)cc2)n[nH]c1=S)=C\c1ccco1`, the z-score turned out to be 0.323.

In the case of `CCOc1ccc2nc(SCC(=O)c3ccccc3)sc2c1`, the z-score is 0.303.

For `S=C(N/N=C/c1ccccc1Cl)Nc1ccccc1`, the z-score is 6.51 (active).

With `O=C(NC(=S)Nc1ccccc1N1CCOCC1)c1ccc(-c2cc(Cl)ccc2Cl)o1`, the z-score came out at 0.0698.

With `O=C(CCCn1c(SCC(=O)NC2CCCCC2)nc2ccccc2c1=O)NCC1CCCO1` (centres undefined), the z-score is -0.0674.

In turn, `CC(C)(C)c1nnc(N/N=C/c2ccccc2)n(N)c1=O` had a z-score of 2.74.

Turning to `CCn1nnc(-c2ccccc2NC(=O)c2cc(OC)c(OC)c(OC)c2)n1`, the z-score is -1.03.

Consider `CCCCOC(=O)c1ccc(NC(=O)c2nn(C)cc2Br)cc1`, for which the z-score was -0.112.

`Cc1cccc(-n2nc3c([n+]2[O-])CCc2nonc2-3)c1C`: the z-score worked out at -0.912.

`O=C(Cn1cc([N+](=O)[O-])cn1)N1CCc2ccccc21` returned a z-score of 0.0712.

`CCC(=O)NCCn1c(C)cc2ccccc21` registered a z-score of 0.729.

As for `COc1cccc(-c2csc(N3CCN(C(=S)Nc4cccc(Cl)c4)CC3)n2)c1`, the z-score was 0.143.

In turn, `OCCn1c(SC2CCCCC2)nc2ccccc21` came in with a z-score of 0.162.

In turn, `CC(C)CC(=O)NC(=S)NCCc1ccccc1` registered a z-score of 0.38.

For the molecule `O=C(O)C1C2C=CC(C2)C1C(=O)NCCc1cccc(Cl)c1` (centres undefined), the z-score is 6.03 (active).

With `O=C1c2ccccc2C(Nc2ccc(S(=O)(=O)N3CCOCC3)cc2)N1c1ccccn1` (centres undefined), the z-score was found to be -0.244.

`COc1ccc(-c2nnc(NC(=O)c3ccc(S(=O)(=O)N4CCCc5ccccc54)cc3)o2)cc1` returned a z-score of 2.07.

For `Cc1nn(-c2ccc(C(=O)O)cc2)c(C)c1Oc1ccccc1O`, the z-score was -0.318.

In turn, `Cc1cccc(OCCn2c(S(=O)(=O)O)nc3ccccc32)c1` displayed a z-score of 0.0442.

For the molecule `Cc1cc2c(cc1C)C(c1ccccc1Br)CC(=O)N2` (centres undefined), the z-score was 0.617.

As to `C=CCn1c(=N)n(CC(=O)c2ccc(Br)s2)c2ccccc21`, the z-score came out at -1.22.

`CCOC(=O)c1sc2nc(CC(=O)OC)nc(NCc3ccco3)c2c1C` registered a z-score of -0.245.

`NC(=O)c1oc2ccccc2c1NC(=O)c1nc2ccccc2s1` displayed a z-score of -0.927.

As for `CCOC(=O)C1=C(c2ccccc2)Nc2c(c(=O)n(C)c(=O)n2C)C1c1ccc(O)c(OC)c1` (centres undefined), the z-score was found to be 0.108.

For `C/C=C/c1ccc(OCCCNC2CCCC2)c(OC)c1`, the z-score was found to be 1.24.

Turning to `CC1(C)Cc2c(sc3[nH]c(=S)n(Cc4ccco4)c(=O)c23)CO1`, the z-score is 8.31 (active).

Regarding `COc1ccc2nc(NC(=S)N(C)C)sc2c1`, the z-score is 14.8 (active).

As for `Cc1oc(-c2ccc(Cl)cc2)nc1CN1CCC(C(=O)N2CCN(Cc3ccccc3)CC2)CC1`, the z-score was 0.0945.

As for `Cc1cccc(OCCSc2nc3c([nH]2)c(=N)ncn3Cc2ccccc2)c1`, the z-score was -0.0916.

Molecule `COCC(C)n1c(SCC(=O)NC(=O)Nc2ccc3c(c2)OCCO3)nc2ccccc2c1=O` (centres undefined) had a z-score of -1.25.

Molecule `COc1ccccc1CNCc1cccs1` came in with a z-score of 0.411.

`Cc1ccc(C(=O)NC(=S)Nc2ccc3c(c2)OCCO3)c(C)c1`: the z-score is 2.7.

Regarding `CC(=O)Nc1c(OC(C)=O)ccc2c(C)cc(=O)oc12`, the z-score was -0.24.

In turn, `Cc1ccc(NS(=O)(=O)c2cc([N+](=O)[O-])ccc2NNC(=S)Nc2cccc(Cl)c2)c(C)c1` came in with a z-score of -0.12.

The molecule `NC(=O)CSc1nc2cc([N+](=O)[O-])ccc2n1-c1cccc(C(F)(F)F)c1` displayed a z-score of 0.159.

`CCOC(=O)c1c(NC(=O)CSc2nc3ccccc3s2)sc(C(C)=O)c1C` came in with a z-score of -0.129.

In turn, `Cn1nnc2cc(C(=O)NCc3ccco3)ccc21` gave a z-score of 0.326.

Take `CC(C#N)Sc1ncnc2sc3c(c12)CCC3` (centres undefined): the z-score was 0.00954.

Turning to `CCOC(=O)Cc1csc(NC(=O)c2ccncc2)n1`, the z-score was -0.235.

With `CCOc1ccc(Nc2ncnc3c2cnn3Cc2ccccc2)cc1`, the z-score is 2.26.

For the molecule `Cc1cc(NC(=O)CSc2nnc(-c3ccco3)o2)no1`, the z-score was 0.184.

In turn, `Clc1ccc(-c2nnc(NC3=NCCCCC3)o2)cc1` yielded a z-score of 0.0658.

`OCCCCNCc1ccc(OCc2ccccc2Cl)cc1` returned a z-score of 2.17.

Take `Cn1nnnc1SCc1nnc(-c2ccc(F)cc2)o1`: the z-score came out at -0.226.

Molecule `CCOCCCNC(=O)CN1C(=O)CSc2cc(S(=O)(=O)N3CCCCCC3)ccc21` yielded a z-score of -0.263.

Turning to `CCCc1cc(=O)[nH]c(SCC(=O)N2N=C(c3ccc(Cl)cc3)CC2c2ccco2)n1` (centres undefined), the z-score is -0.126.

Molecule `Cc1ccc(-c2noc(CCC(=O)N(C)c3ccccc3C)n2)cc1` had a z-score of 0.361.

`c1ccc(CCNc2nc(-c3cccnc3)cs2)cc1` returned a z-score of -0.023.

As for `COc1ccccc1OCC(=O)Nc1oc(-c2ccccc2)c(-c2ccccc2)c1C#N`, the z-score stood at 2.87.

For `O=C(CNC(=O)c1ccccc1F)NCCOc1cccc(Cl)c1Cl`, the z-score was -0.0129.

Turning to `CN(C)CCNS(=O)(=O)c1ccc(Cl)cc1`, the z-score is 1.34.

In turn, `Cc1ccc(OCCSc2nnc(-c3ccncc3)n2C)cc1` gave a z-score of -0.157.

Molecule `COc1cccc(-c2nnc(NC(=O)c3ccc(S(=O)(=O)N(CC(C)C)CC(C)C)cc3)o2)c1` gave a z-score of -0.14.

For `O=C1NC(=O)/C(=C\c2ccc(Sc3ccc(Cl)cc3)o2)N1`, the z-score stood at -0.263.

The molecule `Cn1cc(-c2nnnn2-c2ccc(Cl)cc2)c(C(F)(F)F)n1` came in with a z-score of 0.131.

In the case of `O=C(c1ccco1)N1CCN(C(=O)C2CCN(S(=O)(=O)c3cccc4nsnc34)CC2)CC1`, the z-score came out at 0.0379.

In turn, `CCOC(=O)N1CCN(C(=O)N2CCOCC2)CC1` displayed a z-score of 0.275.

In turn, `COCCN1C(=O)C(=O)/C(=C(/O)c2ccc(S(=O)(=O)N3CCOCC3)cc2)C1c1ccc(C(C)C)cc1` (centres undefined) displayed a z-score of 0.0253.

On to `Cc1cc(NC(=O)c2ccc3c(c2)C(=O)N(C2CCCCC2)C3=O)no1`, for which the z-score was 0.19.

As to `CC(=O)Nc1cccc(Oc2cc(C#N)c(C#N)cc2N2CCCCCC2)c1`, the z-score came out at 2.07.

On to `O=C(c1ccccc1)N1CCCC(c2nc3c(nnn3Cc3ccccc3)c(=O)[nH]2)C1` (centres undefined), for which the z-score is -0.398.

In the case of `CCNCCOC(c1ccccc1)c1ccccc1`, the z-score was 0.455.

`CCS(=O)(=O)N1CCN(C(=O)C(c2ccccc2)c2ccccc2)CC1`: the z-score was -0.138.

In turn, `Cc1nnc(N(Cc2ccccc2)C(=O)c2cnccn2)s1` had a z-score of 0.0216.

With `CCn1c(=S)[nH]c2ccccc21`, the z-score is 0.63.

For the molecule `CC(=O)N1CCN(S(=O)(=O)c2ccc(S(=O)(=O)NCC(C)C)cc2)CC1`, the z-score turned out to be -0.0339.

Take `O=C(CCC1COc2ccccc2O1)Nc1ccc(Cl)cn1` (centres undefined): the z-score worked out at -0.27.

In turn, `CCCCn1c(S(=O)(=O)O)nc2ccccc21` registered a z-score of -0.0451.

Regarding `CC(=O)Oc1c(C(=O)c2nnc(C)o2)c(=O)n(C)c2ccccc12`, the z-score is -0.074.

Turning to `CSc1cccc(NC(=O)CN(c2cc(C)ccc2C)S(C)(=O)=O)c1`, the z-score amounted to 1.11.

The molecule `CC(Oc1ccc(Cl)cc1Cl)C(=O)NN=C1CCN(C)CC1` (centres undefined) registered a z-score of -0.0448.

In turn, `Cc1scc(-c2n[nH]c(=S)n2Cc2ccccc2)c1C` showed a z-score of 0.854.
